Here are results for 13 molecules from PubChem BioAssay (NCATS).

The nature of assay [1]: Quantitative High-Throughput drug screen in 47 multiple myeloma cell lines against the NCATS MIPE library collection: PCM6_Riken cell viability assay (AID 1919870). Note: nearly all actives have a fitted effect of over 30% in size. Note: potency is the fitted concentration of half-maximal effect. Summed up: (§1)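 500 cells/well; MIPE 4.0 drugs pin-transferred; 48 h, 37C, 5% CO2. CellTiter-Glo, 5 min RT, luminescence. Controls: DMSO 100%, media 0%.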
Assay [2] can be described thus: Quantitative High-Throughput drug screen in 47 multiple myeloma cell lines against the NCATS MIPE library collection: OPM2_DSMZ cell viability assay (AID 1919872). Note: nearly all actives have a fitted effect of over 30% in size. Note: potency is the fitted concentration of half-maximal effect. In a few lines: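 CellTiter-Glo ATP luminescence gave viability after 48 h compound treatment at 37C of 500 multiple myeloma cells per well. Normalisation used DMSO-only wells as 100% and media-only wells as 0% viability; primary qHTS of approved and investigational drugs.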

Assay [3] in a line: Quantitative High-Throughput drug screen in 47 multiple myeloma cell lines against the NCATS MIPE library collection: KMS11_JCRBsus cell viability assay (AID 1919873). Note: nearly all actives have a fitted effect of over 50% in size. Note: potency is the fitted concentration of half-maximal effect. Summed up:
as §1

A short description of assay [4]: Quantitative High-Throughput drug screen in 47 multiple myeloma cell lines against the NCATS MIPE library collection: KMS28BM_JCRB cell viability assay (AID 1919874). Note: nearly all actives have a fitted effect of over 35% in size. Note: potency is the fitted concentration of half-maximal effect. In a few lines: as §1
A short description of assay [5]: qHTS drug screen for cell cycle checkpoint inhibitors in PARPi-resistant BRCA-mutant ovarian cancer cell lines. (AID 1963452; calls by dose curve). As to conditions: PEO1/OlaR viability, CellTiter-Glo luminescence, 96 h, stronger effect = lower value. Summed up: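 PEO1, PEO4 and PEO1/OlaR ovarian cancer cells, 600 per well, exposed 96 h at 37C to a dilution series. Viability read by CellTiter-Glo luminescence, normalized to DMSO and empty wells; activity summarized as Z-AUC.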
A general note: qHTS replaces the single test concentration by a dilution series.

Assay [6] in a line: qHTS for identification of novel therapeutic agents for treatment of microphthalmiaassociated transcription factor (MiT) renal cell carcinoma (RCC) (AID 1963991; calls by dose curve; note: potency is the fitted concentration of half-maximal effect). As to conditions: CellTiter-Glo, 48 h; for z-score: stronger effect = lower value; for Potency: active = Z-AUC below -0.8 in all three lines. Summed up:
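Curves over 11 concentrations were fitted to CellTiter-Glo luminescence, scaled between empty wells (0%) and DMSO (100%) viability. Cells were UOK109, UOK124 and UOK145 TFE3-fusion RCC lines at 500/well, exposed 48 hours at 37 C.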

A short description of assay [7]: Quantitative High-Throughput drug screen in 47 multiple myeloma cell lines against the NCATS MIPE library collection: RPMI8226_ATCC cell viability assay (AID 1919871). Note: nearly all actives have a fitted effect of over 30% in size. Note: potency is the fitted concentration of half-maximal effect. Summed up:
as §1

The test system of assay [8] is C2A. As to the kind of experiment: qHTS profiling for inhibitors of Plasmodium falciparum proliferation (AID 504749).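 For activity, negative = inhibition: 0% = DMSO vehicle and full inhibition = artemisinin control.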 Note: nearly all actives have a fitted effect of over 60% in size. Note: potency is the fitted concentration of half-maximal effect. The conditions noted are these: P. falciparum in erythrocytes, SYBR Green DNA, 72 h; series mostly up to 28.7 µM. Summed up: (§2)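 SYBR Green fluorescence (ex 485 nm, em 535 nm) reports parasite DNA after 72 h compound exposure of infected red cells at 0.3% parasitemia, 2.5% hematocrit; signal normalized to 0.29 uM artemisinin and vehicle wells.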

The test system of assay [9] is CP191. The assay is described as above. As to conditions: P. falciparum in erythrocytes, SYBR Green DNA, 72 h; series mostly up to 28.7 µM. In a few lines: as §2
The test system of assay [10] is CP192. Described as above. The conditions noted are these: P. falciparum in erythrocytes, SYBR Green DNA, 72 h; series mostly up to 28.7 µM. Summed up: as §2
Assay [11] has as its system CP194. The assay is described as above. As to conditions: P. falciparum in erythrocytes, SYBR Green DNA, 72 h; series mostly up to 28.7 µM. In a few lines:
as §2

Assay in assay [12]: as above
As to conditions: P. falciparum in erythrocytes, SYBR Green DNA, 72 h, at 28.7 µM (top of the series). Summed up:
as §2

In assay [13] the test system is 3D7. The assay is described as above. As to conditions: P. falciparum in erythrocytes, SYBR Green DNA, 72 h; series mostly up to 28.7 µM. Summed up:
as §2

Assay [14] relates to 7G8. The assay is described as above. As to conditions: P. falciparum in erythrocytes, SYBR Green DNA, 72 h; series mostly up to 28.7 µM. Summed up: as §2
Assay [15] relates to AA1029. The description is as above. The conditions noted are these: P. falciparum in erythrocytes, SYBR Green DNA, 72 h; series mostly up to 28.7 µM. In a few lines:
as §2

Assay [16] has as its system AS120. The assay is described as above. The conditions noted are these: P. falciparum in erythrocytes, SYBR Green DNA, 72 h; series mostly up to 28.7 µM. In a few lines:
as §2

Assay [17] relates to ATS189. The description is as above. The conditions noted are these: P. falciparum in erythrocytes, SYBR Green DNA, 72 h; series mostly up to 28.7 µM. Summed up:
as §2

Assay [18] concerns ATS95. The description is as above. As to conditions: P. falciparum in erythrocytes, SYBR Green DNA, 72 h; series mostly up to 28.7 µM. Summed up:
as §2

The test system of assay [19] is CP185. Described as above. As to conditions: P. falciparum in erythrocytes, SYBR Green DNA, 72 h; series mostly up to 28.7 µM. Summed up:
as §2

Where [20] appears, read: measured here: PEO1 parental Z-AUC.
Where [21] appears, read: TFE3-RCC UOK109 viability, measured here: UOK109 Z-AUC.
Setting [22] is: TFE3-RCC viability, measured here: UOK124 Z-AUC.
Setting [23] is: TFE3-RCC viability, measured here: UOK145 Z-AUC.

Structures are written as SMILES. Several values for one entry are separate records, joined by “and”; a condition that tells them apart may be missing. Identical values can stand only once. Inconclusive results are not listed. Activity calls are given as the source filed them. Unless noted, calls come from the whole dose curve; as a rule, active = well fitted curve in the direction sought with a large enough effect; inconclusive = small, poorly fitted or top-dose-only effect, or another doubt; inactive = no such curve, though single readings can be large; an effect the other way counts as inactive or inconclusive.

For `Clc1cccc(-n2nnnc2NCc2ccccc2Oc2ccccn2)c1Cl`, the Potency entry in assay [1], in assay [2], in [3] and in [4] was “inactive” each time. Besides, the Z-AUC in [5] was -0.248 (inactive); in assay [5] (setting [20]), -0.502; in [5] (measured here: PEO4 Z-AUC), 0.0945. Besides, the z-score was -0.1 in assay [6] (setting [21]), 0.284 in assay [6] (setting [22]) and -0.372 in assay [6] (setting [23]).

For the molecule `CNC(=O)c1ccc(-c2cnc3ncc(Cc4ccc5ncccc5c4)n3n2)cc1F`, the Potency result in assay [7], in assay [2] and in [3] was “inactive” throughout. Besides, the Z-AUC in assay [5] was -0.273 (inactive); in [5] (setting [20]), 1.03; in assay [5] (measured here: PEO4 Z-AUC), 0.0538.

For `CC(C)(C)NC(=O)[C@H]1CN(Cc2cccnc2)CCN1C[C@@H](O)C[C@@H](Cc1ccccc1)C(=O)N[C@H]1c2ccccc2C[C@H]1O`, the Potency in assay [1] is 8.33 µM (active); in assay [3] it was 18.7 µM (active); in assay [8] it was 10 µM (active); in assay [9], 8.91 µM (active); in assay [10], 10.7 µM (active); in assay [11], 15.1 µM (active).

Turning to `C[C@@H](Oc1cc(-n2cnc3ccc(CN4CCN(C)CC4)cc32)sc1C(N)=O)c1ccccc1C(F)(F)F`, the Potency in assay [1] is 13.2 µM (active); in [2] it was 0.059 µM (active); in assay [3], 0.0235 µM (active); in assay [6] (TFE3-RCC UOK109 viability) it was 6.62 µM (active). The Z-AUC in assay [5] was -0.926 (inactive); in assay [5] (setting [20]) it was -1.54; in [5] (measured here: PEO4 Z-AUC), -1.51. Moreover, the z-score in assay [6] (setting [21]) was -0.886; in [6] (setting [22]) it was -1.58; in [6] (setting [23]), -1.64.

With `COc1ccc(CC2SC(=O)NC2=O)cc1C(=O)NCc1ccc(C(F)(F)F)cc1` (stereo not drawn), the Potency in [1] is 7.43 µM (active). Also, the Potency entry in [7] and in assay [4] was “inactive” each time. Besides, the Z-AUC in assay [5] was 1.34 (inactive); in [5] (setting [20]), 1.11; in assay [5] (measured here: PEO4 Z-AUC), 1.12.

As for `CCN1CCN(Cc2ccc(-c3cc4c(N[C@H](C)c5ccccc5)ncnc4[nH]3)cc2)CC1`, the Potency in [1] is 1.66 µM (active); in [3] it was 3.72 µM (active). For the same molecule, the Z-AUC in assay [5] is -1.03 (inactive); in assay [5] (setting [20]), 0.0439; in assay [5] (measured here: PEO4 Z-AUC) it was -0.489.

Regarding `CCCCCN(CCC12CC3CC(CC(C3)C1)C2)C(=O)NCCCc1ccncc1`, the Potency in assay [7] is 20.9 µM (active); in [3], 16.6 µM (active). Besides, in [2], the Potency entry is “inactive”. Besides, the figures for the Z-AUC in assay [5], in [5] (setting [20]) and in assay [5] (measured here: PEO4 Z-AUC) were -0.0878 (inactive), 0.162 and -0.141, respectively.

Turning to `O=c1c2ccccc2nc2n1CCc1c-2[nH]c2ccccc12`, the Potency in assay [1] is 13.2 µM (active). Moreover, the Potency result in assay [7] and in [2] was “inactive” throughout.

`C=CC(=O)N1CCC[C@@H](n2nc(-c3ccc(Oc4ccccc4)cc3)c3c(N)ncnc32)C1`: the Potency in [7] was 20.9 µM (active). Moreover, the Z-AUC in assay [5] was 0.296 (inactive); in assay [5] (setting [20]), 0.501; in assay [5] (measured here: PEO4 Z-AUC), 0.517.

For the molecule `COc1cc2nccc(Oc3ccc(NC(=O)C4(C(=O)Nc5ccc(F)cc5)CC4)cc3)c2cc1OC`, the Potency in assay [1] is 2.96 µM (active); in assay [7], 20.9 µM (active); in [2], 23.5 µM (active); in assay [3] it was 20.9 µM (active); in [4], 20.9 µM (active). Further, the figures for the Z-AUC in assay [5], in [5] (setting [20]) and in [5] (measured here: PEO4 Z-AUC) were -0.0071 (inactive), 0.252 and -0.118, respectively.

`CS(=O)(=O)c1ccc(-c2cnc(N)c(C(=O)Nc3ccccc3)n2)cc1`: the Potency entry in [7], in assay [2] and in assay [4] was “inactive” each time. The Z-AUC was -0.54 (inactive) in assay [5], -0.901 in assay [5] (setting [20]) and -1.14 in assay [5] (measured here: PEO4 Z-AUC). The results for the z-score in assay [6] (setting [21]), in assay [6] (setting [22]) and in [6] (setting [23]) were 0.172, 0.911 and 0.761, respectively.

As for `Nc1ccn([C@@H]2CS[C@H](CO)O2)c(=O)n1`, the Potency entry in [7], in [2], in assay [4], in assay [13], in assay [14] and in assay [15] was “inactive” in each case. Moreover, the Potency entry in assay [16], in [17], in assay [18], in assay [8], in [19] and in assay [9] was “inactive” in each case. In addition, the Potency result in [10] and in assay [11] was “inactive” throughout. For the same molecule, the results for the z-score in assay [6] (setting [21]), in assay [6] (setting [22]) and in assay [6] (setting [23]) were -0.159, 0.923 and 0.391, respectively. The activity, negative = inhibition in assay [12] (parasite line A) was 3.35% (inactive) and 3.28% (inactive); in assay [12] (parasite line B), 12% (inactive) and -4.61% (inactive).

With `CNC(=O)CN1CCC(Oc2cc3c(Nc4cccc(Cl)c4F)ncnc3cc2OC)CC1`, the Potency in assay [1] was 0.0235 µM (active); in assay [2], 0.0833 µM (active); in assay [3], 0.0372 µM (active); in assay [4] it was 0.0187 µM (active); in assay [6] (TFE3-RCC UOK109 viability) it was 1.87 µM (active). The figures for the Z-AUC in assay [5], in assay [5] (setting [20]) and in assay [5] (measured here: PEO4 Z-AUC) were 0.332 (inactive), 0.682 and 0.199, respectively. Moreover, the figures for the z-score in [6] (setting [21]), in assay [6] (setting [22]) and in assay [6] (setting [23]) were -2.86, -2.18 and -1.75, respectively.
